The values below come from PubChem BioAssay (NCATS).

Assay [1] in a line: Confirmatory screen GU Rhodamine qHTS for Zika virus inhibitors qHTS (AID 1347157). Further: potency means the concentration at half of the fitted maximal effect; nearly all actives have a fitted effect of over 70% in size. Put shortly:
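A qHTS format was used, with compound concentrations ranging up to 114 microM. Each compound was preincubated with 25 nM NS2B-NS3 protease, and the substrate was then added at 1.5 microM. Curves were fitted with a 4-parameter Hill model.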
(Quantitative high-throughput screening tests each substance at several concentrations.)

For assay [2], the system named is Zika virus NS2B-NS3 protease (unlinked complex). Nature of the assay: Primary screen GU Rhodamine qHTS for Zika virus inhibitors: Unlinked NS2B-NS3 protease assay (AID 1347159). Further: nearly all actives have a fitted effect of over 60% in size. Further: potency means the concentration at half of the fitted maximal effect. On activity change, negative = inhibition: on the % scale 0 is the no-effect control and ±100 the full control effect. Summed up: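 Percent inhibition came from the 15-min rise in Rhodamine110 fluorescence (1.5 microM substrate, ~15% conversion), normalized to no-inhibitor and no-enzyme wells and Hill-fitted. Unlinked protease, 25 nM, pH 8.0 Tris buffer; compounds up to 114 microM, 15-min preincubation.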

Assay [3] in a line: Confirmatory screen NINDS Rhodamine qHTS for Zika virus inhibitors (AID 1347161). Further: potency means the concentration at half of the fitted maximal effect; nearly all actives have a fitted effect of over 60% in size. Summed up:
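Single-chain NS2B-NS3 protease, 25 nM, pH 8.0; compounds preincubated 15 min. Activity: Rhodamine110 release from 1.5 microM substrate over 15 min, room temperature, data fitted to 4-parameter Hill.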

In assay [4] the test system is Zika virus NS2B-NS3 protease (linked construct). Nature of the assay: 384 well plate NINDS Rhodamine confirmatory qHTS for Zika virus inhibitors (AID 1347164).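 Further: fluorescence from protease cleavage of Ac-LKRR-rhodamine 110 substrate; potency means the concentration at half of the fitted maximal effect; nearly all actives have a fitted effect of over 65% in size.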 Put shortly:
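Linked protease at a final 5 nM, 30 nM or 60 nM was preincubated ~15 min with compounds, then given 10 microM Ac-LKRR-Rhodamine 110. Fluorescence (ex 485/em 538 nm) after 25 min in the dark at room temperature.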

Assay [5] has as its target Cytochrome P450 2C9 (Homo sapiens) (UniProt P11712). Nature of the assay: Cytochrome P450 family 2 subfamily C member 9 (CYP2C9) small molecule antagonists: luciferase biochemical (cell-free) qHTS assay (AID 1645842; active means well fitted curve in the direction sought with a large enough effect in the repeat runs; an effect the other way counts as inactive or inconclusive; further: potency means the concentration at half of the fitted maximal effect; nearly all actives have a fitted effect of over 55% in size). Put shortly: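 P450-Glo CYP2C9 system: proluciferin substrate with enzyme in mix containing 0.4% BSA, 10 min at room temperature, then NADPH regeneration solution added and incubated 1 h at 37C. Detection reagent stopped reaction; luminescence read after 20 min as RLU.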

Assay [6] deals with Catechol O-methyltransferase (Homo sapiens) (UniProt P21964). Nature of the assay: Confirmatory Screen for Target Class Profiling of Small Molecule Inhibitors of Methyltransferases (AID 1745852; calls by dose curve; on activity change, negative = inhibition: on the % scale 0 is the no-effect control and ±100 the full control effect). Particulars: MTase-Glo luminescence, SAH detection, recombinant enzyme; measured here: COMT max response; stronger effect = lower value.
Sequence of Catechol O-methyltransferase (Homo sapiens) (P21964 whole entry, looked up): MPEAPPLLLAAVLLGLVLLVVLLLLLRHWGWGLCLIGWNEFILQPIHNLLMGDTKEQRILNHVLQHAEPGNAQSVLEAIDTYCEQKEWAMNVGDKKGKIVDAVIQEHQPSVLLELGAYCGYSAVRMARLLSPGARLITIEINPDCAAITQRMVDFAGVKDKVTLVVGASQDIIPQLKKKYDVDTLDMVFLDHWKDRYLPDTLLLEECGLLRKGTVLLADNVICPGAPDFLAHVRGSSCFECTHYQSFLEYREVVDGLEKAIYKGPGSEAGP
Assay [7] has as its target Guanidinoacetate N-methyltransferase (Homo sapiens) (UniProt Q14353). The description is as above. The conditions noted are these: activity change, negative = inhibition: at 57.3 µM (top of the series) unless noted.
Assay [8] concerns the target Nicotinamide N-methyltransferase (Homo sapiens) (UniProt P40261). Described as above. Particulars: MTase-Glo luminescence, SAH detection, recombinant enzyme; measured here: NNMT max response; stronger effect = lower value.
The target of assay [9] is Phenylethanolamine N-methyltransferase (Homo sapiens) (UniProt P11086). Described as above. Particulars: MTase-Glo luminescence, SAH detection, recombinant enzyme; measured here: PNMT max response; stronger effect = lower value.
Sequence of Phenylethanolamine N-methyltransferase (Homo sapiens) (P11086 whole entry, looked up): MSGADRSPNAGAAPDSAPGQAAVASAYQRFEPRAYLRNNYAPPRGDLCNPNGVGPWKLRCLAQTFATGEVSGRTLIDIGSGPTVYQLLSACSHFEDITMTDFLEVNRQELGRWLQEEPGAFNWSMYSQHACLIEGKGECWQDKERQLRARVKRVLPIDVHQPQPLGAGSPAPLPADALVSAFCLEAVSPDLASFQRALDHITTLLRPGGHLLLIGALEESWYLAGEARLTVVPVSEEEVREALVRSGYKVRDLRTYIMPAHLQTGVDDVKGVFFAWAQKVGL
Assay [10] has as its system CRL-7250. Nature of the assay: Cytotoxic Profiling of Annotated Libraries Using Quantitative High-Throughput Screening (AID 1296008). Further: nearly all actives have a fitted effect of over 60% in size. Further: potency means the concentration at half of the fitted maximal effect. On max response: on the % scale 0 is the no-effect control and ±100 the full control effect. The conditions noted are these: Five cell lines viability, CellTiter-Glo ATP luminescence, 48-72 h; max response: stronger effect = lower value. Put shortly:
(§1)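 Cytotoxicity was measured as CellTiter-Glo ATP luminescence, read after 10 min at room temperature. Compound treatment of the cells lasted 48 or 72 hr at 37 degrees Celsius in a qHTS format.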
(In general: Cellular ATP, detected with luciferase, serves as a proxy for viable cell number.)

The subject of assay [11] is HaCat. The assay is described as above. Particulars: Five cell lines viability, CellTiter-Glo ATP luminescence, 48-72 h; max response: stronger effect = lower value. Summed up:
as §1

The test system of assay [12] is SKOV3. Nature of the assay: Primary qHTS to identify gynecologic anti-cancer compounds using libraries of approved drugs and bioactive compounds (AID 1345084). Further: on the % scale 0 is the no-effect control and ±100 the full control effect; nearly all actives have a fitted effect of over 55% in size. The conditions noted are these: Gynecologic cancer cell panel viability, ATPlite luminescence, 48 h; series mostly up to 57.5 µM. Summed up:
(§2)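 Five-concentration response, 48 h; readout is ATP-driven luciferase luminescence.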

The target of assay [13] is Cytochrome P450 2D6 (Homo sapiens) (UniProt P10635). Nature of the assay: Cytochrome P450 family 2 subfamily D member 6 (CYP2D6) small molecule antagonists: luciferase biochemical (cell-free) qHTS assay (AID 1645840; active means well fitted curve in the direction sought with a large enough effect in the repeat runs; an effect the other way counts as inactive or inconclusive; further: nearly all actives have a fitted effect of over 55% in size; further: potency means the concentration at half of the fitted maximal effect; on activity change, negative = inhibition: on the % scale 0 is the no-effect control and ±100 the full control effect). Put shortly: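 P450-Glo CYP2D6 system: proluciferin substrate converted by enzyme to luciferin, read by luminescence proportional to activity. Enzyme-substrate mix with compound 10 min at room temperature, then NADPH regeneration 1 h before detection reagent.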
Sequence of Cytochrome P450 2D6 (Homo sapiens) (P10635 whole entry, looked up): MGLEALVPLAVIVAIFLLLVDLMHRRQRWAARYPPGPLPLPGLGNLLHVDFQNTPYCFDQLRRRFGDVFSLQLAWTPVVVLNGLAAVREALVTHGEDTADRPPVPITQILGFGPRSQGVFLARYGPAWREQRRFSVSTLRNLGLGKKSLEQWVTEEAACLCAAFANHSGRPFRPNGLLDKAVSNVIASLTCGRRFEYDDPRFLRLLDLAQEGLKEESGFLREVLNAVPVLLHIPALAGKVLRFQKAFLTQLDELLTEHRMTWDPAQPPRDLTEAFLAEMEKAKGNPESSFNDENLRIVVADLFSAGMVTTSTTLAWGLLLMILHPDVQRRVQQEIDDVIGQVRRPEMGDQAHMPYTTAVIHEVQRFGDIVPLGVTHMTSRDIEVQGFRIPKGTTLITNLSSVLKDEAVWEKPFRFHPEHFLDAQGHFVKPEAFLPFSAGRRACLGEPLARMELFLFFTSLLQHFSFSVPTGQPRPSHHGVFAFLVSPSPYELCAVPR

The test system of assay [14] is HACAT. Kind of assay: qHTS assay to identify novel small-molecules to repurpose for Merkel cell carcinoma treatment (AID 1296009). Further: nearly all actives have a fitted effect of over 60% in size. Particulars: MCC and control cell lines, CellTiter-Glo viability, 72 h; at 44.8 µM (top of the series) unless noted. Put shortly:
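Cell viability measured by CellTiter-Glo following 72 hr compound treatment at 37 degree celsius, with NPC and MIPE libraries tested in 8- and 11-point concentration series.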

The test system of assay [15] is CAOV3. Nature of the assay: Primary qHTS to identify gynecologic anti-cancer compounds using libraries of approved drugs and bioactive compounds (AID 1345084). Further: on the % scale 0 is the no-effect control and ±100 the full control effect; nearly all actives have a fitted effect of over 55% in size. The conditions noted are these: Gynecologic cancer cell panel viability, ATPlite luminescence, 48 h; series mostly up to 57.5 µM. Summed up: as §2
Assay [16] can be described thus: P-glycoprotein substrates identified in KB-8-5-11 adenocarcinoma cell line, qHTS therapeutic library screen (AID 1346987). Further: potency means the concentration at half of the fitted maximal effect; nearly all actives have a fitted effect of over 65% in size. Summed up:
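Human cervical adenocarcinoma KB-8-5-11 cells, selected in colchicine to over-express P-gp and assayed without it, were exposed for 72 h to titrated compounds. An ATP-based luminescent viability signal gave AC50.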

Records with an inconclusive call do not appear. Activity calls are given as the source filed them. Unless noted, the call rests on the fitted dose curve; in most records, active means well fitted curve in the direction sought with a large enough effect; inconclusive means small, poorly fitted or top-dose-only effect, or another doubt; inactive means no such curve, though single readings can be large; an effect the other way counts as inactive or inconclusive.

Sequence of Cytochrome P450 2C9 (Homo sapiens) (P11712 whole entry, looked up): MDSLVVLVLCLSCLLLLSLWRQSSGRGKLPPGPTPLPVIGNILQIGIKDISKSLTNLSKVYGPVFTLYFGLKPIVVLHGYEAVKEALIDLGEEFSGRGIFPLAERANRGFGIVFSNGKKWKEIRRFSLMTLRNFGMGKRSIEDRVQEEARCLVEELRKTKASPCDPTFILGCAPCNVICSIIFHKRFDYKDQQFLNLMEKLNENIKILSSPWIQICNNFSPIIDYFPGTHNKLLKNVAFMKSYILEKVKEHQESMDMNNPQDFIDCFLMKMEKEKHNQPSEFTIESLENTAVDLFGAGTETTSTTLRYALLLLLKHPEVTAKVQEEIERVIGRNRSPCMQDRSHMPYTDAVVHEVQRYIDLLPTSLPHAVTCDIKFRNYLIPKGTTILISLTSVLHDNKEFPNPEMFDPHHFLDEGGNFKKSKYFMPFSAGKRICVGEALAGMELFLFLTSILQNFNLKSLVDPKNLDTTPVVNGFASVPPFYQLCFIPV
Sequence of Nicotinamide N-methyltransferase (Homo sapiens) (P40261 whole entry, looked up): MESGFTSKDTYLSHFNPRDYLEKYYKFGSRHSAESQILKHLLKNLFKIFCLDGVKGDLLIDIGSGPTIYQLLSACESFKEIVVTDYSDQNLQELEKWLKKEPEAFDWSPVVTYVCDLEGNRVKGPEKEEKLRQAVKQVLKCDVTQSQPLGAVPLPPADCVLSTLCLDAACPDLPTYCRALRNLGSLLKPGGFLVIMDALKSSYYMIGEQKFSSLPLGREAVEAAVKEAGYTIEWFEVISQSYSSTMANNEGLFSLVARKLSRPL

For `CC1CCN(C(c2ccc(F)cc2)c2ccc(C(C)C(=O)O)cc2-c2ccc(C(F)(F)F)cc2)CC1` (stereo unspecified), the Potency in [1] was 3.93 µM (active); in [2], 1.58 µM (active); in assay [3], 3.12 µM (active); in assay [4] it was 2.51 µM (active); in [5] it was 9.52 µM (active). Also, the activity in assay [6] was 4.19%; in assay [8] it was -58.6%; in [9], 4.79%. In addition, the activity change, negative = inhibition in assay [7] was 0%. Also, the max response in [10] was -3.89% (inactive); in [11] it was 1.13% (inactive). Moreover, the Potency result in assay [12] was “inactive”.
On to `N#CCC(C1CCCC1)n1cc(-c2ncnc3[nH]ccc23)cn1` (stereo unspecified), for which the Potency result in assay [2], in assay [13], in assay [15] and in assay [12] was “inactive” each time. Further, the Potency in assay [5] was 15.1 µM (active). The outcome in assay [11] and in assay [14] was “inactive” throughout.
Take `CCC(C)n1cc(C)c2c(C(=O)NCc3c(C)cc(C)[nH]c3=O)cc(-c3ccc(N4CCNCC4)nc3)cc21` (stereo unspecified): the Potency entry in assay [2] and in assay [12] was “inactive” throughout. Also, in [5], the Potency is 2.13 µM (active). For the same compound, the outcome in assay [11] and in [14] was “inactive” throughout.
For `COc1ccc2c(c1)C[C@H](C(=O)Nc1ccc(-c3cn[nH]c3)cc1OCCN(C)C)CO2`, the Potency entry in [2] and in assay [12] was “inactive” throughout. Moreover, the Potency in assay [5] was 4.25 µM (active). Further, the activity was -2.58% in assay [6], -0.41% in assay [8] and 0.522% in assay [9]. Besides, the activity change, negative = inhibition in [7] is -2.48% [at 9.47 µM]. The outcome in [11] and in assay [14] was “inactive” each time.
With `O=C(Nc1ccc(F)cc1)N1CCc2ccccc2C1c1ccc(C(F)(F)F)cc1` (stereo unspecified), the Potency in assay [16] was 20.6 µM (active); in [5] it was 5.35 µM (active); in assay [11] it was 14.6 µM (active). In addition, the Potency entry in [2] and in assay [15] was “inactive” in each case.
Turning to `CCC[C@@H](NC(=O)N1C(=O)C(CC)(CC)[C@@H]1Oc1ccc(C(=O)N2CCN(C)CC2)cc1)c1ccc2c(c1)OCO2`, the Potency in assay [16] was 20.6 µM (active); in assay [5], 3.38 µM (active). The Potency entry in [2] and in [12] was “inactive” throughout. Besides, the outcome in assay [11] and in assay [14] was “inactive” throughout.
In the case of `O=C(c1ccc(F)c(F)c1Nc1ccc(I)cc1F)N1CC(O)([C@@H]2CCCCN2)C1`, the values for the Potency in [16] and in [10] were 20.6 µM (active) and 7.31 µM (active), respectively. The Potency result in assay [2] is “inactive”.
For the compound `C/C=C(/COC(=O)/C(C)=C/C)C(=O)OC/C=C/c1ccc(OC)cc1`, the Potency entry in assay [2], in [15] and in assay [12] was “inactive” in each case. Moreover, the outcome in assay [11] and in [14] was “inactive” throughout.
`C[C@@H](c1nc(-c2ccc(C#N)cc2)cs1)[C@](O)(Cn1cncn1)c1cc(F)ccc1F`: the Potency entry in assay [2] and in assay [15] was “inactive” each time. For the same compound, the Potency in [5] was 6.01 µM (active). Also, the outcome in [11] and in assay [14] was “inactive” in each case.
Turning to `N#Cc1c[nH]c2c(C(=O)N3CCN(CCc4ccc(F)cc4)CC3)cccc12`, the Potency is 15.1 µM (active) in assay [13] and 13.5 µM (active) in assay [5]. In addition, the max response in assay [11] is -7.89% (inactive). Further, the Potency result in assay [15] was “inactive”.
